Most compounds without a hit are left out; they make up all but 21% or so of the library.
Shiga inhibitor: blocks Shiga toxin action in Vero cells; Vero cells, Shiga toxin protein synthesis inhibition reporter; inhibition, % at 38.7 µM; actives 9.2% (n = 290,000); AID 2315; in the data active means inhibition mostly above about 28%, no sharp cut-off; inactive means mostly below about 43%; further: 0% is about no effect
Pf growth 96h: P. falciparum growth inhibition at 96 hours. Potency, µM (series often up to 28.7 µM), without a hit: top-dose activity change, negative = inhibition, hits mostly inhibitors. actives 6.9% (n = 320,000). AID 504834. P. falciparum luciferase reporter growth, 96 h; further: potency means the concentration at half of the fitted maximal effect; on the % scale 0 is the no-effect control and ±100 the full control effect
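Readout is luminescence from an integrated firefly luciferase in P. falciparum. Red cells, 2% hematocrit and 0.05% parasitemia final, were cultured with compound through two parasite generations (96 hours) at 37 C, 5% CO2.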
Cycloheximide cs: counter-screen hit for Shiga toxin inhibitors, cycloheximide | cell reporter, cycloheximide protein synthesis inhibition counterscreen | max response, % | actives 12% (n = 300,000) | AID 2314; in the data active means max response mostly above about 13%, no sharp cut-off; inactive means mostly below about 14%; further: read at 38.3 µM for the half of the compounds with a filed dose; 0% is about no effect
NS1 function inh: blocks influenza NS1 protein function; Potency, µM (titrated, usually from 46.1 µM), for inactives: at the highest dose activity, positive = more growth; actives 0.4% (n = 270,000); AID 2326; calls by dose curve; further: potency means the concentration at half of the fitted maximal effect; actives are rising curves; nearly all actives have a fitted effect of over 50% in size
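Compounds were scored for reversing the slow growth caused by influenza A NS1 in S. cerevisiae, measured by optical density at 600 nm. Assay medium contained 2% galactose at pH 6.0; NS1-free yeast of the same strain were the positive control.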
Pf growth 48h: inhibits P. falciparum growth in the first generation, 48 h. P. falciparum luciferase growth in erythrocytes, 48 h. actives 5.9% (n = 310,000). Potency, µM (highest dose often 28.7 µM), for the others: at the highest dose activity change, negative = inhibition, most hits filed as inhibitors. AID 504832; further: potency means the concentration at half of the fitted maximal effect; on the % scale 0 is the no-effect control and ±100 the full control effect
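First compound was added to culture medium, then infected red cells at 0.1% parasitemia and 2% hematocrit (final). After incubation at 37 C under 5% CO2, luciferase detection reagent was dispensed and light output recorded.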
Active calls of the source: *; i = inactive; ? = inconclusive; . = no result given; [ ] = remark or other dose. Unless noted, the call rests on the fitted dose curve; in most records, active means well fitted inhibition curve with a large enough effect; inconclusive means small, poorly fitted or top-dose-only effect, or another doubt; inactive means no such curve, though single readings can be large or run the other way.

SMILES | Shiga inhibitor | Pf growth 96h | Cycloheximide cs | NS1 function inh | Pf growth 48h
O=C(Cc1ccccc1)NNc1c2ccccc2nc2ccccc12 | -5 | 81% | -3 | -15% | -12%
Cc1onc(-c2c(F)cccc2Cl)c1C(=O)OCC(=O)NCc1ccco1 | -3 | . | 1 | -4% | ?
Cc1ccc(OC(=O)c2sc3ncn(C)c(=O)c3c2C)cc1 | 142* | ? | 41* | . | 339%
COc1cc(CN2CCCC(N3CCN(c4ccc(F)cc4)CC3)C2)ccc1F (centres undefined) | -8 | 0.66µM* | 9 | ? | 2.1µM*
CCCCOC(=O)c1ccc(Nc2ncnc3nc[nH]c23)cc1 | 17 | 40% | 14 | 12% | 32%
FC(F)(F)c1ccc(CN2CCCCCC2)cc1 | -8 | -36% | 5 | -3% | .
CC(=O)Nc1ccc(NC(=O)C(NS(=O)(=O)c2cccc3nsnc23)C(C)C)cc1 (centres undefined) | 8 | 6% | -2 | -13% | 30%
Cc1ccccc1CN1C[C@@H]2C[C@@H](c3cn[nH]c3-c3ccccc3)N3CCC[C@@]23C1=O | -4 | ? | -1 | -3% | 1.7µM*
CCN(CC)CCN(Cc1cc2ccc(C)c(C)c2[nH]c1=O)C(=S)NCc1ccco1 | 7 | ? | -2 | 5% | 10µM*
COc1ccc(S(=O)(=O)N2CCCCC2)cc1NC(=O)CN(Cc1ccco1)Cc1ccco1 | . | ? | . | . | 12µM*
O=C(NCCCc1ccccc1)c1ccc(Br)o1 | 53 | . | 31* | -90% | 5%
Cc1cc(OCC(=O)Nc2ccc(N3CCCC3)cc2)cc(C)c1Cl | -5 | ? | -1 | 10% | .
Cc1cc(C)nc(N(C#N)CCOc2ccc(Cl)cc2)n1 | 39* | ? | 16* | -26% | ?
CCn1ncc(CN2CCN(Cc3cccc(OC)c3)C(CCO)C2)c1C (centres undefined) | 10 | 7.4µM* | -1 | 0% | 0%
CCCC(O)(CCN(C)C)c1ccc(OC)cc1 (centres undefined) | -7 | 18% | -6 | -7% | .
CCC(C)(C)NC(=O)C(Sc1ccccc1)c1ccccc1 (centres undefined) | 25 | 10µM* | -1 | -6% | ?
CC(=O)N1CCc2cc(S(=O)(=O)NC(Cc3ccccc3)C(=O)O)ccc21 (centres undefined) | 6 | 17µM* | -1 | -3% | 16%
C/C(=N\NC(=O)C1(C)CC1(Br)Br)c1cccc(NC(=O)c2ccc(C)o2)c1 (centres undefined) | 52* | -21% | 28* | -34% | ?
Cc1ccccc1NC(=S)N=Nc1c(O)n(C)c2ccc(S(=O)(=O)N3CCOCC3)cc12 | -6 | 8% | 11 | ? | 3.3µM*
CC(C)c1ccc(N2C=Nc3ccc(C(C)C)cc3C2)cc1 | 52* | ? | 19* | -10% | ?
CCN1CCc2nc3ccccc3c(C(=O)Nc3ccc(C#N)cc3)c2C1 | 14 | 2.6µM* | 6 | . | ?
Cc1ccc2cc3cc(C(=O)NCCCN4CCc5ccccc5C4)oc3nc2c1 | 35 | . | 30* | -16% | 8.3µM*
Cc1ccc(O)c(NC(=O)c2ccc3c(c2)C(=O)N(Cc2ccco2)C3=O)c1 | -12 | 16% | 15 | -35% | 1%
Cc1ccc(C(=O)Nc2nc(=O)n(C(=O)c3ccccc3C)s2)cc1 | 8 | 10% | 13 | -1% | .
O=C(Nc1ncc(Cl)cn1)c1cccs1 | 59* | 64% | 45* | -14% | .
SMILES | Shiga inhibitor | Pf growth 96h | Cycloheximide cs | NS1 function inh | Pf growth 48h
C=CCn1c(CSc2ccc(C)cc2)n[nH]c1=S | -2 | 11% | -1 | 17% | 17%
NS(=O)(=O)c1ccc(CCNC(=O)c2ccc[nH]c2=S)cc1 | -5 | 20% | -1 | 4% | 13%
Cc1cc(F)ccc1S(=O)(=O)Nc1ccccc1C(=O)NCc1cccnc1 | 34 | 13% | -4 | 0% | -14%
Cc1cccc(CC2S/C(=N/N=C/c3ccco3)N(c3ccccc3)C2=O)c1 (centres undefined) | -9 | -11% | -2 | 7% | ?
C=CCn1c(SCc2c(C(=O)OC)sc(N)c2C(=O)OC)nnc1-c1ccc(Br)cc1 | -8 | ? | -4 | 19% | .
Cc1cc(C)nc(NC(=O)c2cccs2)n1 | 34 | 88% | 12 | -63% | 30%
CN1CCN(C(=O)C2CCC(CNS(=O)(=O)c3cccc4cccnc34)CC2)CC1 (centres undefined) | -11 | ? | -6 | 3% | .
O=C(Cn1c(=O)n(Cc2ccc(C(=O)NCc3ccc4c(c3)OCO4)cc2)c(=O)c2ccccc21)Nc1ccc(F)cc1F | -4 | . | 2 | . | .
O=C(c1ccc2c3c(cccc13)CC2)C1CCCN(C(=O)c2cc[n+]([O-])cc2)C1 (centres undefined) | -3 | 2.9µM* | -3 | 0% | -6%
CCn1c(/C=C/c2ccccc2C)nc2ccccc2c1=O | 51* | -15% | 19* | -16% | 1%
C=CCC(=O)NC(C)c1cnn(-c2ccccc2C)c1C (centres undefined) | 4 | 12% | 11 | 4% | 0%
C/C(=N\NC(=S)NC1CCCCC1)c1ccccc1 | 59 | ? | 12* | 26% | 4.1µM*
CCOc1ccccc1NC(=O)C1C2CCC(O2)C1C(=O)O (centres undefined) | 13 | 0% | -1 | -7% | 75%
COc1cc(NC(=O)CCCc2c[nH]c3ccccc23)cc(OC)c1 | -7 | 9% | -2 | -8% | -7%
COc1ccccc1C(C)Nc1nc(-c2cccnc2)nc2ccccc12 (centres undefined) | -7 | ? | -4 | -76% | 13µM*
CCCN1C(=O)SC(CC(=O)Nc2ccccc2C)C1=O (centres undefined) | -5 | -15% | 1 | -29% | 19%
CC(C)(C)OC(=O)NCCCC[C@H](NC(=O)c1nc[nH]c1C(=O)NC1CCN(C(=O)OC(C)(C)C)CC1)C(=O)OC(C)(C)C | -14 | 2.3µM* | -5 | -5% | 2.1µM*
COc1cccc(-c2nn(-c3ccccc3)cc2CN(C)Cc2c(C)nc3ccccn23)c1 | 14 | 29% | -3 | -5% | ?
O=C(CCl)N1N=C(c2ccco2)CC1c1cccs1 (centres undefined) | -6 | ? | 1 | -20% | 12µM*
CC(=O)Nc1ccc(S(=O)(=O)Nc2nc3ccccc3nc2-n2ccc(=NC(=O)c3ccc(F)cc3)cc2)cc1 | -15 | -1% | -1 | . | -13%
CC(C)(C)OC(=O)NCc1ccc(CNC(=O)c2[nH]cnc2C(=O)NC2CCN(C(=O)OC(C)(C)C)CC2)cc1 | . | ? | . | . | 5.9µM*
O=S(=O)(c1cccs1)N1CCN(c2ccc(Cl)cc2)CC1 | -4 | 6% | -9 | -11% | 21%
